“And” between values parts separate entries of the source, which are not always exact repeats. Equal entries are not always repeated. Among all 5,600 compounds or so, about 150 (2.7%) showed an effect of 50% or more. This excerpt belongs to a sample that is enriched for strong results.
Experiments:
[1] = target: T1, Protein deacetylase HDAC6 (Homo sapiens) (UniProt Q9UBN7); settings: at 10 µM
T1 sequence (whole entry): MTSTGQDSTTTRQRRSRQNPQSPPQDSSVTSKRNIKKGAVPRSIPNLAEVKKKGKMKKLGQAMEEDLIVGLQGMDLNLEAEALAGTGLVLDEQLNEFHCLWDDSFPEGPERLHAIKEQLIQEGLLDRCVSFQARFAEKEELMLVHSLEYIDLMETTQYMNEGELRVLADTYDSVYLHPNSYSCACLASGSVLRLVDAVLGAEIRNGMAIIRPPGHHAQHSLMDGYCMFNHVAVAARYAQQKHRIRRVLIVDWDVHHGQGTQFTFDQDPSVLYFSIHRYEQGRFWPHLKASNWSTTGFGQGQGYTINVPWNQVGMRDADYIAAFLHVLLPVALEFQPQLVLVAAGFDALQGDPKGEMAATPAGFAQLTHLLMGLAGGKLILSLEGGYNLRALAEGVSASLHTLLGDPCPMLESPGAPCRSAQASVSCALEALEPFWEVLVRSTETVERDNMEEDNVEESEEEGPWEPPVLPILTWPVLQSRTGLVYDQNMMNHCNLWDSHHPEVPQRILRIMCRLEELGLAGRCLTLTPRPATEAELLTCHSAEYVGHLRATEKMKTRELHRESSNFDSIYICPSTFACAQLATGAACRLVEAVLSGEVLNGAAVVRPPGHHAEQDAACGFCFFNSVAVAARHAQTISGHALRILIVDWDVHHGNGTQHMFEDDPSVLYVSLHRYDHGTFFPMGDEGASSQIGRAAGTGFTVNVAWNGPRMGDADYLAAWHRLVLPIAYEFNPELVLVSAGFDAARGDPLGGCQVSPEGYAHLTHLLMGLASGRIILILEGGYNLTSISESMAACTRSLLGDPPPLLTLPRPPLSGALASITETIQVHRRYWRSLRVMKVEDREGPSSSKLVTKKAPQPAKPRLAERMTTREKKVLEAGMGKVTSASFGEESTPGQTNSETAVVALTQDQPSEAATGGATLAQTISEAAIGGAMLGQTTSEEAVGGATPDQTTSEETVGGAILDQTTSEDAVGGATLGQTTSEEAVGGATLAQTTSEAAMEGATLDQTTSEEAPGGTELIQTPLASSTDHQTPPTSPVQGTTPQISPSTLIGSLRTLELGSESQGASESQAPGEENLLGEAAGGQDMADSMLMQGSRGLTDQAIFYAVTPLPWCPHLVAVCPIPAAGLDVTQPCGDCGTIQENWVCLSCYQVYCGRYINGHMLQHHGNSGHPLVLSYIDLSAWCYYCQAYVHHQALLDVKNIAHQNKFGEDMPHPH

[2] = target: Protein deacetylase HDAC6 (Homo sapiens) (UniProt Q9UBN7); settings: at 10 µM; remark: listed apart in the source

| Compound | inhibition [1] | inhibition [2] [%] |
| --- | --- | --- |
| O=C(O)c1ccccc1C(=O)Nc1ccc(-c2ccccc2)cc1 | 54.2% |  |
| O=c1c(O)c(-c2ccc(O)c(O)c2)oc2cc(O)cc(O)c12 | 49.9% |  |
| Cn1ncc2c(N3CCOCC3)nc(-c3cccc(O)c3)nc21 | -1.99% |  |
| CCOC(=O)[C@H](CCc1ccccc1)N[C@@H](C)C(=O)N1Cc2cc(OC)c(OC)cc2C[C@H]1C(=O)O | -3.25% |  |
| CN(C)C(=S)SC(=S)N(C)C | 12.2% |  |
| N=C1N[C@H]2[C@H](CS[C@H]2CCCCC(=O)O)N1 | 1.67% |  |
| CNC(=O)c1cccc2cc(Oc3ccnc4cc(OCC5(N)CC5)c(OC)cc34)ccc12 | 11.4% |  |
| Cc1ccc(-c2nn(C(C)(C)CNC(=O)c3ncccc3C)c3ncnc(N)c23)cc1 | 6.88% |  |
| C[C@H]1O[C@@H](O[C@H]2CC[C@@]3(C)[C@H](CC[C@@H]4[C@@H]3C[C@@H](O)[C@]3(C)[C@@H](C5=CC(=O)OC5)CC[C@]43O)C2)C[C@H](O)[C@@H]1O[C@H]1C[C@H](O)[C@H](O[C@H]2C[C@H](O)[C@H](O[C@@H]3O[C@H](CO)[C@@H](O)[C@H](O)[C@H]3O)[C@@H](C)O2)[C@@H](C)O1 | -2.28% |  |
| O=C(NO)c1cnc(N2CCN(S(=O)(=O)c3ccc4ccccc4c3)CC2)nc1 | 96.2% |  |
| CC(C)(CCCCCC(O)CCCCCC(C)(C)C(=O)O)C(=O)O | 1.13% |  |
| CCOC(=O)Nc1nc2ccccc2[nH]1 | 20.3% |  |
| C=C1C(=O)O[C@@H]2[C@H]3C(C)=CC[C@@]34O[C@@]4(C)CC[C@@H]12 | 4.41% |  |
| COc1ccc(NS(=O)(=O)c2ccc(/N=N/c3ccc(O)c(C(=O)O)c3)cc2)nn1 | -4.06% |  |
| CN1CCN(c2ccc3[nH]c(-c4ccc5[nH]c(-c6ccc(O)cc6)nc5c4)nc3c2)CC1 | 5.09% |  |
| CN1C(=O)N(c2cc(Cl)cc(Cl)c2)C(=O)[C@@]1(C)Cc1ccc(Br)cc1 | -0.75% |  |
| O=C(Nc1ccccc1C(=O)Nc1ccc(CCO)cc1)c1ccc([N+](=O)[O-])cc1 | 19.2% |  |
| SEVELAMER HYDROCHLORIDE, CHEMBL1201492 |  | -4.03 |
| COc1cc(C(=O)NCCCCCC(=O)O)cc(OC)c1OC | -4.19% |  |
| COc1ccc(-c2cnc3c(-c4cccc5ncccc45)cnn3c2)cc1 | -5.32% and -3.01% |  |
| COc1ccc(Nc2ccn(-c3ccccc3)n2)cc1 | 66.8% |  |

| Compound | inhibition [1] | inhibition [2] [%] |
| --- | --- | --- |
| O=C(N[C@H]1CCN(C(=O)c2cc(C(F)(F)F)cc(C(F)(F)F)c2)[C@H](Cc2ccc(Cl)cc2)C1)c1ccnc2ccccc12 | -1.37% |  |
| C#CC1(OCC(O)CN2CCN(c3cccc(C(F)(F)F)c3)CC2)CCCCC1 (stereo not drawn) | 3.19% |  |
| O=C(Nc1cnc(Cl)nc1)c1ccc(F)c(F)c1 | -4.2% |  |
| c1cc(-c2cnn3cc(-c4ccc(N5CCNCC5)cc4)cnc23)c2cccnc2c1 | -3.93% |  |
| Cc1cc(O)c2c(c1)C(=O)c1cc(O)cc(O)c1C2=O | 90.2% |  |
| COCc1nnc(N2CC(Oc3ccc(F)cc3Cl)C2)n1-c1ccc(OC)nc1 | -0.3% |  |
| O=C(O)CC1CC(c2ccccc2)=NO1 (stereo not drawn) | -4.54% |  |
| CO/N=C(\C(=O)N[C@@H]1C(=O)N2C(C(=O)O)=C(C)CS[C@H]12)c1csc(N)n1 | 1.72% |  |
| O=C(O)c1ccccc1NCCc1ccccc1 | 7.74% |  |
| CC[C@H](NC(=O)c1c(O)c(-c2ccccc2)nc2ccccc12)c1ccccc1 | 2.06% |  |
| CS(=O)(=O)Nc1ccc(-c2coc3cc(OCc4cccc(C(=O)O)c4)ccc3c2=O)cc1 | 57.5% |  |
| O=C1c2cccc(O)c2C(=O)c2c(O)cc(CO)cc21 | 5.42% |  |
| CNC(=O)N(C)N=O | -4.29% |  |
| O=C(c1cc(S(=O)(=O)Nc2ccccc2F)c(F)cc1Cl)N1CCN2CCC[C@@H]2C1 | -3.32% |  |
| O=C(/C=C/c1ccc2ccccc2n1)c1ccncc1 | 77.3% |  |
| CN(C)CCCSc1ccccc1NC(=O)/C=C/c1ccccc1 | 92.4% |  |
| N#Cc1cc(-c2n[nH]c(-c3ccncc3)n2)ccn1 | 61.8% |  |
| CS(=O)(=O)c1ccc(-c2cnc(N)c(C(=O)Nc3ccccc3)n2)cc1 | 2.63% |  |
| CC/C(=C(/CC)c1ccc(OP(=O)(O)O)cc1)c1ccc(OP(=O)(O)O)cc1 | -0.19% |  |
| Oc1ccc(-c2nc3cc(O)cc(Br)c3o2)cc1 | 54.3% |  |
| O=C(Nc1cccc(Cl)c1)c1ccccn1 | 97.2% |  |

| Compound | inhibition [1] | inhibition [2] [%] |
| --- | --- | --- |
| Cc1cn2nc([C@@H]3CCCCN3C(=O)c3cc(Cl)ccc3NS(C)(=O)=O)cc2nc1N1CC[C@H](N)C1 | -2.52% |  |
| COCCN1CCC(C(=O)NO)(S(=O)(=O)c2ccc(Oc3ccc(OC(F)(F)F)cc3)cc2)CC1 | 1.97% |  |
| COc1cc(N2CCOCC2)ccc1Nc1ncc(Cl)c(Nc2ccccc2NS(C)(=O)=O)n1 | -0.93% |  |
| CCC(CC)O[C@@H]1C=C(C(=O)O)C[C@H](N)[C@H]1NC(C)=O | 0.57% |  |
| CC(C)(O)CC(=O)O | 1.27% |  |
| CNc1nc(C)nc(N[C@H]2CCC[C@@H](C(=O)NCc3ccc(C#N)cc3C(F)(F)F)C2)n1 | -6.75% |  |
| CCCCC/C=C\C/C=C\CCCCCCCC(=O)NCCCC(=O)O | 3.98% |  |
| O=C1NC(=S)NC(=O)C1C(=O)Nc1ccccc1 | 95% |  |
| CCC(=O)O[C@]1(C(=O)COC(C)=O)CC[C@H]2[C@@H]3C[C@H](C)C4=CC(=O)C=C[C@]4(C)[C@H]3[C@@H](O)C[C@@]21C | 1.57% |  |
| O=C(O)c1ccc2c(c1)C(=O)N(c1cccc(Oc3ccc([N+](=O)[O-])cc3)c1)C2=O | 23.5% |  |
| N#Cc1cnc2c(Cl)cc(NCc3cn(CCN4CCCCCC4)nn3)cc2c1Nc1ccc(F)c(Cl)c1 | -2.34% |  |
| CC1CCC2C(C)(C)C3CC12CCC3(C)O (stereo not drawn) | 3.35% |  |
| C[N+](C)(C)[C@@H](Cc1c[nH]c(=S)[nH]1)C(=O)[O-] | 0.31% |  |
| N#CC(c1ccccc1)(c1ccccc1)c1ccccc1Cl | -3.49% |  |
| O=C(OCCO)c1ccccc1O | 0.47% |  |
| O=C(O)c1cc(/N=N/c2ccc(O)c(C(=O)O)c2)ccc1O | 95.1% |  |
| NC1CCC(N[C@@H]2C[C@H]2c2ccccc2)CC1 (stereo partly drawn) | -0.23% |  |
| CCOCc1cc(OC)c(-c2ccc(C[C@H](NC(=O)c3c(F)cccc3F)C(=O)O)cc2)c(OC)c1 | -3.54% |  |
| C=CC(=O)N1CCC[C@@H](n2c(=O)n(-c3ccc(Oc4ccccc4)cc3)c3c(N)ncnc32)C1 | 6.07% |  |
| Nc1ncnc2c1c(-c1cccc(OCc3ccccc3)c1)cn2[C@H]1C[C@H](CN2CCCC2)C1 | 8.87% |  |
| O=C(/C=C/c1ccccc1)NC(NC(=S)Nc1cccc2cccnc12)C(Cl)(Cl)Cl (stereo not drawn) | 3.55% |  |
